{"source": "PubChem BioAssay (NCATS)", "note": "Inconclusive results are not listed. Unmarked numbers belong to inactive results. Calls of active or inactive are those of the source. The call rests on the fitted dose curve; in most records, active means well fitted curve in the direction sought with a large enough effect; inconclusive means small, poorly fitted or top-dose-only effect, or another doubt; inactive means no such curve, though single readings can be large or run the other way."}
{"biological_target": "Protein phosphatase 1D (Homo sapiens) (UniProt O15297)", "sequence (O15297 whole entry, looked up)": "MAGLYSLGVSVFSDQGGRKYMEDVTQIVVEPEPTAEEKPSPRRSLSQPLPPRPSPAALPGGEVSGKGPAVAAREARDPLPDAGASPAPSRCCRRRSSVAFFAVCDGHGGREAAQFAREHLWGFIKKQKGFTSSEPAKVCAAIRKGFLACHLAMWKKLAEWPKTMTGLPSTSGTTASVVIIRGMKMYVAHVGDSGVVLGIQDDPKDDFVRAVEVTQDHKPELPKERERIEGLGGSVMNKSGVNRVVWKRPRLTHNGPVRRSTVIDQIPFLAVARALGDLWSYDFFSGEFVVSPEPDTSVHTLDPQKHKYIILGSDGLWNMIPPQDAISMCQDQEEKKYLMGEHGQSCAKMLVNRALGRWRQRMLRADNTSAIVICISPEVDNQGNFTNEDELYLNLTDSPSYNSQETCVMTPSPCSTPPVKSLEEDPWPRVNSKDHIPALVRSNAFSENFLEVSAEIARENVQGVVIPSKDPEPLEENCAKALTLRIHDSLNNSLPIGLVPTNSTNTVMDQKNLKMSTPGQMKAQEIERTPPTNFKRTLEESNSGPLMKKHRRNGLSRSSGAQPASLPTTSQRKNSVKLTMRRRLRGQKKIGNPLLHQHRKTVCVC", "experiment": "Rhodamine-PBP qHTS Assay for Modulators of WT P53-Induced Phosphatase 1 (WIP1) (AID 1347425)", "conditions": "recombinant WIP1, Rhodamine-PBP phosphate fluorescence, real-time; series mostly up to 57.5 µM", "description": "Assay Provider (PI): Nathan Coussens Ph.D.\nNational Center for Advancing Translational Sciences (NCATS), Rockville, MD\nNational Institute of Health (NIH), Bethesda, Maryland\nWT P53-Induced Phosphatase 1 (WIP1) is a member of the magnesium-dependent serine/threonine protein phosphatase (PPM) family and is induced by P53 in response to DNA damage. In several human cancers, the WIP1 protein is overexpressed, which is generally associated with a worse prognosis. Although WIP1 is an attractive therapeutic target, no potent, selective, and bioactive small-molecule modulator with favorable pharmacokinetics has been reported. Phosphatase enzymes are among the most challenging targets for small molecules because of the difficulty of achieving both modulator selectivity and bioavailability. Another major obstacle has been the availability of robust and physiologically relevant phosphatase assays that are suitable for high-throughput screening.\nHere, we describe two orthogonal biochemical WIP1 activity assays that utilize phosphopeptides from native WIP1 substrates. We optimized a RapidFire MS assay to quantify the enzymatically dephosphorylated peptide reaction product in a 384-well format. Additionally, a redshifted Rhodamine-PBP fluorescence assay was optimized in a 1,536-well format to enable real-time WIP1 activity measurements through the detection of the orthogonal reaction product, Pi. We validated these two optimized assays by quantitative high-throughput screening against the National Center for Advancing Translational Sciences (NCATS) Pharmaceutical Collection and used secondary assays to confirm and evaluate inhibitors identified in the primary screen.\nSEQUENCE No. (e.g., 1, 2, 3, etc.); […] (e.g., Cells, Incubation, Reagent, etc.); VALUE; DESCRIPTION\n1; Reagent; 3 uL; WIP1 (6.7 nM), Rh-PBP (13.3 uM), columns 1-48\n3; Library Compounds; 23 nL; NCATS Pharmaceutical Collection, column 5-48\n4; Control Compounds; DMSO in column 2, GSK2830371 (57.5 uM, final) in 3-fold serial dilutions in column 3, GSK2830371 (1.15 uM, final) in column 4\n5; Time; 1 hr; incubation\n6; Detection; fluorescence (f0); ViewLux, excitation filter = 525 nm, emission filter = 598 nm\n7; Reagent; 1 uL; VEPP-pS-QETFS (40 uM), columns 2-48\n8; Detection; fluorescence (f1); ViewLux, excitation filter = 525 nm, emission filter = 598 nm\nNOTES (numbers refer to sequence above)\n1 & 2; Black medium binding Greiner 1536-well plates (# 789176-F); assay buffer: 50 mM Tris-HCl pH 7.5, 30 mM MgCl2, 1mM TCEP, 0.1 mM EGTA, 75 ug/mL BSA; dispensed with a BioRaptr liquid handler (Beckman Coulter).\n3 & 4; Kalypsys pintool (equipped with 1536 pinhead, Wako USA) transfer. Tip wash sequence: DMSO, methanol, 3 sec vacuum dry.\n5; Room temperature incubation.\n7; VEPPL-pS-QETFS in assay buffer dispensed with a BioRaptr; final reaction conditions: 5 nM WIP1, 10 uM VEPPL-pS-QETFS, 10 uM Rh-PBP, 50 mM Tris-HCl pH 7.5, 30 mM MgCl2, 1 mM TCEP, 0.1 mM EGTA, 75 ug/mL BSA.\n8; Measurement taken at 1 min intervals for 11 min. Delta readout = f1 - f0."}
{"smiles": "C[C@]12CC[C@@H]3c4ccc(O)cc4C[C@@H](CCCCCCCCCS(=O)CCCC(F)(F)C(F)(F)F)[C@H]3[C@@H]1CC[C@@H]2O", "note": "(stereo not given in full)", "outcome": "inactive"}
{"smiles": "CCCCNC(=O)NS(=O)(=O)c1ccc(C)cc1", "outcome": "inactive"}
{"smiles": "CC(=O)Nc1nnc(S(N)(=O)=O)s1", "outcome": "inactive"}
{"smiles": "CCCNC(C)C(=O)Nc1ccccc1C", "note": "(stereo not given)", "outcome": "inactive"}
{"smiles": "C[N+](C)(C)CCCCCCCCCC[N+](C)(C)C", "outcome": "inactive"}
{"smiles": "Nc1c2c(nc3ccccc13)CCCC2O", "note": "(stereo not given)", "outcome": "inactive"}
{"smiles": "C#CCN(C)CCCOc1ccc(Cl)cc1Cl", "outcome": "inactive"}
{"smiles": "C[n+]1cc2c3c(ccc2c2ccc4cc5c(cc4c21)OCO5)OCO3", "outcome": "inactive"}
{"smiles": "COCCOC(=O)C1=C(C)NC(C)=C(C(=O)OC(C)C)C1c1cccc([N+](=O)[O-])c1", "note": "(stereo not given)", "outcome": "inactive"}
{"smiles": "CN(C)CCN(Cc1cccs1)c1ccccn1", "outcome": "inactive"}
{"smiles": "O=c1[nH]c(=O)n([C@H]2C[C@H](O)[C@@H](CO)O2)cc1Br", "outcome": "inactive"}
{"smiles": "CN(C)C(=O)Oc1ccc[n+](C)c1", "outcome": "inactive"}
{"smiles": "CCN(CC)CCNC(=O)c1cc(S(C)(=O)=O)ccc1OC", "outcome": "inactive"}
{"smiles": "C[C@@H](O)[C@H]1C(=O)N2C(C(=O)O)=C(SCCN=CN)C[C@H]12", "outcome": "inactive"}
{"smiles": "CN1CCN(CC(=O)N2c3ccccc3C(=O)Nc3cccnc32)CC1", "activity change, negative = inhibition": "8.19% [at 4.81 µM]"}
{"smiles": "OCCN1CCN(CCCN2c3ccccc3C=Cc3ccccc32)CC1", "outcome": "inactive"}
{"smiles": "CC(C)NNC(=O)c1ccncc1", "outcome": "inactive"}
{"smiles": "CN1C[C@H](C(=O)N[C@]2(C)O[C@@]3(O)[C@@H]4CCCN4C(=O)[C@H](Cc4ccccc4)N3C2=O)C[C@@H]2c3cccc4[nH]cc(c34)C[C@H]21", "outcome": "inactive"}
{"smiles": "COC(=O)C1=C(C)NC(C)=C(C(=O)OC(C)(C)CN(C)CCC(c2ccccc2)c2ccccc2)C1c1cccc([N+](=O)[O-])c1", "note": "(stereo not given)", "outcome": "inactive"}
{"smiles": "CCCCOCCOCCOCc1cc2c(cc1CCC)OCO2", "outcome": "inactive"}
{"smiles": "O=C(CCCN1CCC(O)(c2cccc(C(F)(F)F)c2)CC1)c1ccc(F)cc1", "outcome": "inactive"}
{"smiles": "Cc1nc2ccccn2c(=O)c1CCN1CCC(C(=O)c2ccc(F)cc2)CC1", "outcome": "inactive"}
{"smiles": "O=C1NCN(c2ccccc2)C12CCN(CCCC(c1ccc(F)cc1)c1ccc(F)cc1)CC2", "outcome": "inactive"}
{"smiles": "CCCN(CCC)CCc1cccc2c1CC(=O)N2", "outcome": "inactive"}
{"smiles": "C[C@]12C=CC(=O)C=C1CC[C@H]1[C@@H]3C[C@@H](O)[C@](O)(C(=O)CO)[C@@]3(C)C[C@H](O)[C@@]12F", "outcome": "inactive"}
{"smiles": "COc1ccc(CN(CCN(C)C)c2ccccn2)cc1", "outcome": "inactive"}
{"smiles": "CN(C)CCCN1c2ccccc2Sc2ccc(C(F)(F)F)cc21", "outcome": "inactive"}
{"smiles": "Nc1ncn([C@@H]2O[C@H](CO)[C@@H](O)[C@H]2O)c(=O)n1", "outcome": "inactive"}
{"smiles": "CCn1cc(C(=O)O)c(=O)c2cc3c(cc21)OCO3", "outcome": "inactive"}
{"smiles": "CCN(CC)CCNC(=O)c1ccc(NC(C)=O)cc1", "outcome": "inactive"}
{"smiles": "CC[N+](C)(C)c1cccc(O)c1", "outcome": "inactive"}
{"smiles": "CCc1cccc(N(C)C(N)=Nc2cccc3ccccc23)c1", "outcome": "inactive"}
{"smiles": "CN(C(=O)CCCOc1ccc2[nH]c(=O)ccc2c1)C1CCCCC1", "outcome": "inactive"}
{"smiles": "Cc1ccc(S(=O)(=O)NC(=O)NN2CCCCCC2)cc1", "outcome": "inactive"}
{"smiles": "NC(N)=N/N=C/c1c(Cl)cccc1Cl", "outcome": "inactive"}
{"smiles": "CN1C(=O)CC[C@H]1c1cccnc1", "outcome": "inactive"}
{"smiles": "CCCC(C(=O)OCCN(CC)CC)(c1ccccc1)c1ccccc1", "outcome": "inactive"}
{"smiles": "CC1=NS(=O)(=O)c2cc(Cl)ccc2N1", "outcome": "inactive"}
{"smiles": "CC(C)(Oc1ccc(CCNC(=O)c2ccc(Cl)cc2)cc1)C(=O)O", "outcome": "inactive"}
{"smiles": "NC1=NCC2c3ccccc3Cc3ccccc3N12", "note": "(stereo not given)", "outcome": "inactive"}
